Structures are written as SMILES. Calls of active or inactive are those of the source. Unless noted, no rule for the calls is given here.

In test [1] the test system is Wnt5a (protein binding on small-molecule microarray). Nature of the test: Wnt5a binders on small-molecule microarray, primary screen, biophysical, 635/667 nm fluorescence (AID 1142).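 Also: fluorescence read at 667 nm with signal to noise per printed feature.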 The note with it: 635 nm fluorescence, higher = more signal.
Test [2] can be described thus: cell viability in Huh7 cells, primary screen, cytotoxicity control for HCV replication inhibitor project, CellTiter-Glo luminescence, basal, 48 h (AID 1143).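 Also: Huh7 hepatoma cells carrying a hepatitis C replication reporter with no stimulus; test concentration not given here.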 The conditions noted are these: Huh7 HCV replicon, higher = more signal, called active from +8 up or from −8 down. For orientation: ATP-based viability assays read luminescence as a measure of living cells.
Test [3] can be described thus: P. aeruginosa biofilm formation inhibitors, primary screen, PAO1 strain, BacTiter-Glo luminescence, LB-PBS (AID 1144). The note with it: 12 h, higher = more signal.
The nature of test [4]: CREB reporter modulators without forskolin, primary screen, cell-based, PC12, CRE-LacZ reporter, unstimulated (AID 1145). The note with it: no forskolin, luminescence, 4.5 h, higher = more signal, called active from +8 up or from −8 down.
A short description of test [5]: CREB reporter modulators under forskolin, primary screen, cell-based, PC12, CRE-LacZ reporter, forskolin-stimulated (AID 1146).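 Also: PC12 cells with 6xCRE LacZ reporter stimulated by forskolin 10 µM; beta-galactosidase reporter signal reflecting CREB driven transcription.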 The conditions noted are these: luminescence, 4.5 h, higher = more signal, called active from +8 up or from −8 down.
In test [6] the target is Streptavidin (Streptomyces avidinii) (UniProt P22629). Nature of the test: streptavidin binders on small-molecule microarray, primary screen, artefact control for SMM compound annotation, biophysical, 635/667 nm fluorescence (AID 1147).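 Also: signal reflects streptavidin binding to arrayed compounds as a control protein.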 The note with it: streptavidin binding, higher = more signal.
Test [7] can be described thus: small-molecule binders of probe aInhba, primary screen, biochemical, small-molecule microarray, 635/667 nm fluorescence (AID 1148).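 Also: score merges 667nm spot fluorescence with signal-to-noise for antibody binding to printed compounds.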 The note with it: higher = more signal.
Test [8] deals with Torsin-1A (Homo sapiens) (UniProt O14656). Put plainly: torsin A binders from cell lysate, primary screen, small-molecule microarray, wild-type, 635/667 nm (AID 1149). The conditions noted are these: COS7 hTOR1A-WT lysate, 635 nm fluorescence, higher = more signal.
Test [9] shares this target. Put plainly: small-molecule binders of mutant TOR1A in lysate, primary screen, cell lysate, small-molecule microarray, COS7 lysate, 635/667 nm fluorescence (AID 1150).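 Also: score pools 667 nm emission and signal to noise measuring lysate protein binding.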 The note with it: COS7 hTOR1A mutant lysate, 635 nm fluorescence, higher = more signal.
Test [10] has as its system Sonic hedgehog protein (Shh). Put plainly: small-molecule binders of Shh protein, primary screen, biochemical, small-molecule microarray, 635/667 nm fluorescence (AID 1151).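 Also: Shh protein binding to compounds spotted on small-molecule microarray slides; score combines spot fluorescence intensity with signal-to-noise across triplicate slides.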 The conditions noted are these: small-molecule microarray binding, 635 nm fluorescence; higher = more signal.
Test [11] in a line: E. coli DRC41 culture turbidity changes, primary screen, E. coli filamentation inducer project, strain DRC41, OD650, 48 h (AID 1152).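 Also: E. coli MC1000 strain DRC41 lacking acrAB efflux pump and sulA.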 The note with it: E. coli DRC41 (acrAB sulA), higher = more signal, called active from +8 up or from −8 down.
A short description of test [12]: small-molecule binders of probe aLefty1, primary screen, biochemical, small-molecule microarray, 635/667 nm fluorescence (AID 1153).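 Also: score merges spot fluorescence with signal-to-noise ratio from the scanned slide images.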 The conditions noted are these: higher = more signal.
Test [13] in a line: PSAC antagonists in infected red cells, primary screen, cell-based, P. falciparum Indochina, OD700, 1 h (AID 1154). The conditions noted are these: P. falciparum Indochina infected RBC osmotic lysis, higher = more signal, called active from +8 up or from −8 down.
The nature of test [14]: PSAC antagonists in infected red cells, primary screen, cell-based, P. falciparum Indochina, OD700, 2 h (AID 1155).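 Also: lysis reports solute entry through the parasite surface anion channel PSAC; channel blockers reduce lysis of infected cells.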 The conditions noted are these: P. falciparum Indochina infected erythrocytes, osmotic lysis OD700; higher = more signal, called active from +8 up or from −8 down.
Test [15] can be described thus: osmotic lysis modulators in infected erythrocytes, primary screen, PSAC antagonist project, cell-based, P. falciparum Indochina, OD700, 3 h (AID 1156). The note with it: higher = more signal, called active from +8 up or from −8 down.
Test [16] in a line: PSAC antagonists in infected red cells, primary screen, cell-based, P. falciparum Indochina, OD700, 18 h (AID 1157). The note with it: P. falciparum Indochina infected erythrocytes, osmotic lysis OD700, 18 h; higher = more signal, called active from +8 up or from −8 down.
A short description of test [17]: modulators of S6 phosphorylation in cells, primary screen, cell-based, A549, cytoblot, luminescence, serum-stimulated (AID 1158).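 Also: serum-stimulated A549 lung adenocarcinoma cells; signal is phosphorylated S6 detected by cytoblot immunostaining with HRP secondary.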 The note with it: A549 phospho-S6 cytoblot, 5 h, higher = more signal.
Test [18] has as its target NADPH oxidase 2 (Homo sapiens) (UniProt P04839). Put plainly: NOX2-dependent H2O2 signal modulators, primary screen, NOX inhibitor project, cell-based, HEK293-NOX2, PMA-stimulated, Amplex Red fluorescence (AID 1159). Also: test concentration not given here. The conditions noted are these: 45 min, higher = more signal, called active from +8 up or from −8 down.
For test [19], the target named is NADPH oxidase 4 (Homo sapiens) (UniProt Q9NPH5). Put plainly: NOX4-dependent H2O2 signal modulators, primary screen, NOX inhibitor project, cell-based, HEK293-NOX4, tetracycline-induced, Amplex Red fluorescence (AID 1160). The note with it: 45 min, higher = more signal, called active from +8 up or from −8 down.
The target of test [20] is NADPH oxidase 5 (Homo sapiens) (UniProt Q96PH1). Put plainly: NOX5-dependent H2O2 signal modulators, primary screen, NOX inhibitor project, cell-based, HEK293-NOX5, Amplex Red fluorescence (AID 1161). The note with it: HEK293-NOX5, ionomycin, 45 min, higher = more signal.
NADPH oxidase 5 (Homo sapiens), sequence (Q96PH1 whole entry, looked up): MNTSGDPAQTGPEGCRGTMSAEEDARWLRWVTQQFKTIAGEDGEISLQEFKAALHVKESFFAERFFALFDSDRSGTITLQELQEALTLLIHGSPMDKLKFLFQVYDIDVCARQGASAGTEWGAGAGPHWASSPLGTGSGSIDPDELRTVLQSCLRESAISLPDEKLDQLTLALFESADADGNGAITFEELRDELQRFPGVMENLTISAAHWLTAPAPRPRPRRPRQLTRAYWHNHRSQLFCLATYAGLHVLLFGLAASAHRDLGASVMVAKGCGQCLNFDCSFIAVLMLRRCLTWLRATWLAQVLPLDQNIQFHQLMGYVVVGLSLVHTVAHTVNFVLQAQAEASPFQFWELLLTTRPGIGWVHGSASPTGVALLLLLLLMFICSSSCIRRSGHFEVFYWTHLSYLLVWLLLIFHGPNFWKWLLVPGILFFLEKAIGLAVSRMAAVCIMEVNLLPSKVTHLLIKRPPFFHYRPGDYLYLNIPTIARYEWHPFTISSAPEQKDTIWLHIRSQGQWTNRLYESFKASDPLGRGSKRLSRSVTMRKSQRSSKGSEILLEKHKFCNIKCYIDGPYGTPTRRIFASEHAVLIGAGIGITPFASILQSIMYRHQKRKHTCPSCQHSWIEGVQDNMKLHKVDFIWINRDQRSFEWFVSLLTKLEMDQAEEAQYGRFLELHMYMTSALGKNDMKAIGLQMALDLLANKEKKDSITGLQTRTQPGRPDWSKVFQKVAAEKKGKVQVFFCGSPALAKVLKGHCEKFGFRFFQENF

NADPH oxidase 4 (Homo sapiens), sequence (Q9NPH5 whole entry, looked up): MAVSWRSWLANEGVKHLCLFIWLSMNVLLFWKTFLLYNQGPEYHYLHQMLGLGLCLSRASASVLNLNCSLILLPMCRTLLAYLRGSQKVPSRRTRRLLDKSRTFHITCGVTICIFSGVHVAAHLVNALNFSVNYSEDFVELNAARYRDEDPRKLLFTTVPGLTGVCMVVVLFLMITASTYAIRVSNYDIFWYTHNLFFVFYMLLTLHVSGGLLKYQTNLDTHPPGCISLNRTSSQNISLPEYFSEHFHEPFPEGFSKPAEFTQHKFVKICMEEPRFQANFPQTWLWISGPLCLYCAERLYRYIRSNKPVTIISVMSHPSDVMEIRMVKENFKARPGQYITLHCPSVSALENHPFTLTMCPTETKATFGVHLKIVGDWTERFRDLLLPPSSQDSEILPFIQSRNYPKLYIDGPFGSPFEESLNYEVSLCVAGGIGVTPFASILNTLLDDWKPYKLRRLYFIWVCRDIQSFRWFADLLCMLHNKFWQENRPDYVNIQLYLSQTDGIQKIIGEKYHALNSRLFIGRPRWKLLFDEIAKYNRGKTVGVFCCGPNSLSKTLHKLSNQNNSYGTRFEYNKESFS
Torsin-1A (Homo sapiens), sequence (O14656 whole entry, looked up): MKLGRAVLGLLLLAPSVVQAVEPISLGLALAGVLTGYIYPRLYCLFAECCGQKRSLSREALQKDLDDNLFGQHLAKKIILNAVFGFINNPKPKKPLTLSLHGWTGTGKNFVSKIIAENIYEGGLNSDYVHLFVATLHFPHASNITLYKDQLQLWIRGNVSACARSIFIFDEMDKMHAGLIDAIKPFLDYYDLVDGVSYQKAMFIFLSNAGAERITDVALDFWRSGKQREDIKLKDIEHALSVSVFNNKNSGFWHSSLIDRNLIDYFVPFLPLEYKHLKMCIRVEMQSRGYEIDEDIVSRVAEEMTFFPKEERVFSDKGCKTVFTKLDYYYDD
Streptavidin (Streptomyces avidinii), sequence (P22629 whole entry, looked up): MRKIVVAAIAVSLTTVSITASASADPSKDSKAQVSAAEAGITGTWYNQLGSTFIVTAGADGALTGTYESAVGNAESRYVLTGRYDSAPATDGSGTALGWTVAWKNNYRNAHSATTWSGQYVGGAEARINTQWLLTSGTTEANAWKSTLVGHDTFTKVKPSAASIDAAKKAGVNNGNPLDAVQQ
NADPH oxidase 2 (Homo sapiens), sequence (P04839 whole entry, looked up): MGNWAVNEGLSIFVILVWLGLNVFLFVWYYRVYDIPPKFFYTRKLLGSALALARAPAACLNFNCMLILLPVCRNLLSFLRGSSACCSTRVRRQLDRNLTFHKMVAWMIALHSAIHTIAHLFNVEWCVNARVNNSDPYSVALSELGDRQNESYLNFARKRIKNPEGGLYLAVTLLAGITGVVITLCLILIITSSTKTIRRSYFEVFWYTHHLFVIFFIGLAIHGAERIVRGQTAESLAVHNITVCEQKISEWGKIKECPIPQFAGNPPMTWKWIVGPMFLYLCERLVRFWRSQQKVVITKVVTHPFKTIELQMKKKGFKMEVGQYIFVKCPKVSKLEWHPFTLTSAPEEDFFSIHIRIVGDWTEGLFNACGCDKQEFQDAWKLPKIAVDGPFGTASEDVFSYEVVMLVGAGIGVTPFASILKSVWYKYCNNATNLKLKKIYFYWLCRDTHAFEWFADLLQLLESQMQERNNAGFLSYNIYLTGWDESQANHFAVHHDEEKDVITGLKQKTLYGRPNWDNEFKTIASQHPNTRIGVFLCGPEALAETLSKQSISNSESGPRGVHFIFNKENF

Take `Cc1ccc(S[C@]2(C(=O)NCC(F)(F)F)CC(=O)N(Cc3cc(C(F)(F)F)cc(C(F)(F)F)c3)[C@@H]2c2ccc(CO)cc2I)cc1`: the composite z-score is -0.676 in test [1]; -0.978 in [6]; -0.153 in [7]; -0.877 with Torsin-1A (Homo sapiens) [8]; -0.902 with Torsin-1A (Homo sapiens) [9]; -0.58 in test [10]. This molecule displayed a composite z-score in [12] of -0.563. Further, the z-score in test [2] is -3.02 (inactive); in [3], -1.29 (inactive); in test [4], -0.529 (inactive); in [5], 0.423 (inactive); in [11], 0.168 (inactive); in test [13] it was 1.71 (inactive). The z-score in [14] is -0.0111 (inactive); in [15], 1.12 (inactive); in test [16], 0.449 (inactive); in [17] it was 0.837; in test [18], 1.63 (inactive); in test [19], -2.46 (inactive). The molecule further had a z-score in [20] of -1.28.
For `NC(=O)NCC#Cc1ccc2c(c1)[C@]1(C(=O)N2)[C@H](C(=O)N2CCN(c3ncccn3)CC2)[C@H]2C(=O)O[C@H](c3ccccc3)[C@H](c3ccccc3)N2[C@@H]1c1ccc(O)cc1`, the composite z-score in test [1] was 0.364; in [6], 0.328; in [7], -0.352; with Torsin-1A (Homo sapiens) [8], 0.0312; with Torsin-1A (Homo sapiens) [9], 0.377; in test [10], 0.905. This molecule also yielded a composite z-score in [12] of 0.141. Besides, the z-score in test [2] is -0.0243 (inactive); in test [3], 0.407 (inactive); in test [4], -0.467 (inactive); in [5] it was -0.43 (inactive); in [11], -1.08 (inactive); in [13], -0.362 (inactive). In addition, the z-score was -0.136 (inactive) in test [14]; 0.174 (inactive) in test [15]; -0.302 (inactive) in test [16]; 0.435 in test [17]; 1.13 (inactive) in test [18]; 0.162 (inactive) in [19]. This molecule also gave a z-score in test [20] of 0.437.
As for `[N-]=[N+]=Nc1ccccc1C[C@]1(C(=O)N2CCOCC2)COC(c2ccc(OCCCO)cc2)=N1`, the composite z-score in [1] is 0.375; in [6] it was 1.42; in test [7] it was 0.191; with Torsin-1A (Homo sapiens) [8] it was 0.442; with Torsin-1A (Homo sapiens) [9] it was 0.507; in [10], -1.01. The composite z-score in test [12] amounted to 0.401. Further, the z-score in [2] is -4.38 (inactive); in test [3], -0.33 (inactive); in test [4], 0.344 (inactive); in test [5], -0.687 (inactive); in [11], 1.59 (inactive); in test [13], 24.6 (active). The z-score was 7.83 (inactive) in [14]; 1.52 (inactive) in test [15]; -0.779 (inactive) in [16]; 0.779 in [17]; -3.84 (inactive) in test [18]; -0.00663 (inactive) in test [19]. Also, the z-score in test [20] is -1.73.
Consider `C=CC[C@]1(C(=O)N2CCOCC2)COC(c2ccc(OCCCO)cc2)=N1`, for which the composite z-score amounted to 0.0993 in test [1]; 1.76 in test [6]; 0.166 in test [7]; 1.74 with Torsin-1A (Homo sapiens) [8]; 2.16 in the test with Torsin-1A (Homo sapiens) [9]; 0.935 in [10]. This molecule also had a composite z-score in test [12] of 0.43. Further, the z-score is -2.76 (inactive) in test [2]; -0.974 (inactive) in [3]; 2.01 (inactive) in [4]; -0.778 (inactive) in [5]; 0.323 (inactive) in test [11]; 5.33 (inactive) in test [13]. Besides, the z-score in test [14] is 0.2 (inactive); in [15], 0.638 (inactive); in [16], 0.301 (inactive); in test [17], 0.0334; in test [18] it was -2.25 (inactive); in test [19] it was -0.335 (inactive). In test [20], this molecule gave a z-score of -0.859.
For `CC1CC/C=C\[C@H]2OC34C=CCN(Cc5ccccc5)C(=O)[C@H]3N(C(CO)C(C)C)C(=O)[C@@H]4C2C(=O)O1` (stereo not given in full), the composite z-score is -0.0818 in test [1]; -0.854 in [6]; -0.0695 in [7]; 0.505 in the test with Torsin-1A (Homo sapiens) [8]; -0.741 with Torsin-1A (Homo sapiens) [9]; -0.0532 in test [10]. This molecule also came in with a composite z-score in test [12] of -0.149. The z-score in [2] is -0.0399 (inactive); in test [3] it was 1.09 (inactive); in test [4], 2.1 (inactive); in test [5], 1.43 (inactive); in test [11], 0.084 (inactive); in test [13] it was 1.42 (inactive). Moreover, the z-score in test [14] was 0.667 (inactive); in test [15] it was 0.97 (inactive); in test [16], 0.304 (inactive); in [17], -0.529; in test [18] it was 1.84 (inactive); in test [19], 0.983 (inactive). The z-score in [20] turned out to be 2.21.
